Drawing on the OligoGym collection, this text covers sensor-assay potency score (higher = more potent) for 17 sequences.
Further: reference of the scale not given here.

One experiment has as its target DHX35. As to the kind of experiment: pooled miR-30 sensor sort-seq; sequence = guide strand. The settings on record: shRNA.
For the sequence TTCATTCGTAGAGACATGCTTG, the sensor-assay potency score (higher = more potent) was found to be 0.0862.
The same measure, in the same setting: the value for TAGACTGAGGCAACTTGTCAAA was -1.05; that for TTGTAAACAACCGTTGTCCCAG was -0.562; that for TAGAATGAAACCTCGCTGCATT was -0.528.
The same measure, in the same setting: the figure for TAAAATATGATTCCTAAGCTTG is -0.148.

A further experiment concerns the target DICER1. The experiment is described as above. Conditions: shRNA.
As to TATAAATCTGATATGTTCCTGA, the sensor-assay potency score (higher = more potent) amounted to 0.759.
The same measure, in the same setting: the value for TTATTCTTGAATCTGTAGTTGA was 0.19.
On the same count and under the same terms, the value for TTTGATTGTAAGAAAGACCATT was -0.387; that for TTAAAGTAGAATCTCTTTCTTT was 0.229; that for TTGTTTTATAATATTCTGCAAA was -0.989.
Same read-out and setting: the value for TTCCACAGTGACTCTGACCTTC was 0.615.
The sequence TTAGATTGAACATAGGATCGAT showed a sensor-assay potency score (higher = more potent) of 0.532.
The same measure, in the same setting: the figure for TAGATTGAACATAGGATCGATA is -1.08.
In the case of TTTTCTTTACAAAAGCTCCTGA, the sensor-assay potency score (higher = more potent) turned out to be 0.34.
On the same count and under the same terms, the value for TTGACCAAGAACACCGTCCTTT was 0.276; that for TGTAACTTCGACCAACACCTTT was -0.933; that for TTATTTTGTCTGTATCCGCTAA was -0.197.
